# Experimental data: PubChem BioAssay (NCATS)
# Records with an inconclusive call do not appear. Active and inactive are the calls of the source. Calls come from the whole dose curve; as a rule, active = well fitted inhibition curve with a large enough effect; inconclusive = small, poorly fitted or top-dose-only effect; inactive = flat fitted curve, though single readings scatter.
# System: not listed separately
# Assay: qHTS profiling for inhibitors of Plasmodium falciparum proliferation (AID 504749); note: nearly all actives have a fitted effect of over 60% in size;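 for activity, negative = inhibition: 0% = DMSO vehicle and full inhibition = artemisinin control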
# Details: P. falciparum in erythrocytes, SYBR Green DNA, 72 h; at 28.7 µM (top of the series); parasite line B
# Procedure, shortened: (§1)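 Fluorescence of SYBR Green-bound parasite DNA, read at 485/535 nm, served as the growth measure. Infected erythrocytes were cultured with compound 72 h; artemisinin (0.29 uM) and DMSO wells defined the normalization range.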
# Potency is the fitted concentration of half-maximal effect.
row,Structure (SMILES),"activity, negative = inhibition"
1,Oc1c(Cl)cc(Cl)cc1Sc1cc(Cl)cc(Cl)c1O,-1.75% (inactive)
2,O=C(O)CCCCC(=O)O,5.83% (inactive)
3,CC(O)(P(=O)(O)O)P(=O)(O)O,4.89% (inactive)
4,O=C1CCC(c2ccc(-n3ccnc3)cc2)=NN1,14.3% (inactive)
5,COc1cc(OC)cc(OC)c1,2.05% (inactive)
6,C[C@]12CCC(=O)C=C1CC[C@H]1[C@@H]3CC[C@](O)(C(=O)CO)[C@@]3(C)C[C@H](O)[C@@]12F,9.81% (inactive)
7,CCOC(=O)OC(C)OC1=C(C(=O)Nc2ccccn2)N(C)S(=O)(=O)c2ccccc21 (centres undefined),19.4% (inactive)
8,Cc1c(C(C)C)c(=O)n(-c2ccccc2)n1C,0.527% (inactive)
9,CN=C(NC#N)NCCSCc1csc(N=C(N)N)n1,-0.371% (inactive)
10,CC(Cc1cccc(C(F)(F)F)c1)NCCOC(=O)c1ccccc1 (centres undefined),6.99% (inactive)
11,CCOc1ccc(NC(=O)CC(C)O)cc1 (centres undefined),4.79% (inactive)
12,CCC(=O)c1c(O)cc(O)cc1O,0.647% (inactive)
13,OCc1ccccc1O,8.72% (inactive)
14,Nc1ccc(C(=O)Nc2ccccc2N)cc1,14.4% (inactive)
15,CCOC(=O)c1cccc(N)c1,6.86% (inactive)
16,Cc1cccn2c(=O)c(-c3nnn[nH]3)cnc12,2.69% (inactive)
17,CC(=O)Oc1ccc(C(=C2CCCCC2)c2ccc(OC(C)=O)cc2)cc1,9.72% (inactive)
18,N[C@H](CO)C(=O)O,-23.4% (inactive)
19,Nc1ccc(/C=C/c2ccc(N)cc2S(=O)(=O)O)c(S(=O)(=O)O)c1,7.68% (inactive)
20,CN(C)/N=N/c1nc[nH]c1C(N)=O,1.17% (inactive)
21,C[C@@H]1C[C@H]2[C@@H]3CCC4=CC(=O)C=C[C@]4(C)[C@@]3(F)[C@@H](O)C[C@]2(C)[C@H]1C(=O)CO,-8.33% (inactive)

# Same assay, conditions: P. falciparum in erythrocytes, SYBR Green DNA, 72 h; parasite line A
row,Structure (SMILES),Potency
1,COc1cc(-c2ccc(=O)[nH]n2)ccc1OC(F)F,11.2 µM (active)
2,CCOc1ccc2nc3cc(N)ccc3c(N)c2c1,7.94 µM (active)
3,CN1CCC(=C2c3ccccc3Sc3ccccc32)CC1,6.31 µM (active)
4,CC1=C(C(=O)OC(C)C)C(c2cccc([N+](=O)[O-])c2)C(C(=O)OC2CN(C(c3ccccc3)c3ccccc3)C2)=C(N)N1 (centres undefined),3.55 µM (active)
5,COc1ccc(CCN2CCC(Nc3nc4ccccc4n3Cc3ccc(F)cc3)CC2)cc1,1.41 µM (active)

# Same assay, conditions: P. falciparum in erythrocytes, SYBR Green DNA, 72 h; parasite line B
row,Structure (SMILES),Potency
1,COc1cc(-c2ccc(=O)[nH]n2)ccc1OC(F)F,0.891 µM (active)
2,CCOc1ccc2nc3cc(N)ccc3c(N)c2c1,5.01 µM (active)
3,CN1CCC(=C2c3ccccc3Sc3ccccc32)CC1,10 µM (active)
4,CC1=C(C(=O)OC(C)C)C(c2cccc([N+](=O)[O-])c2)C(C(=O)OC2CN(C(c3ccccc3)c3ccccc3)C2)=C(N)N1 (centres undefined),7.08 µM (active)
5,COc1ccc(CCN2CCC(Nc3nc4ccccc4n3Cc3ccc(F)cc3)CC2)cc1,2.24 µM (active)

# System: 3D7
# Assay: as above
# Details: P. falciparum in erythrocytes, SYBR Green DNA, 72 h; series mostly up to 28.7 µM; activity, negative = inhibition: at the top concentration
# Procedure, shortened: as §1
Structure (SMILES),"activity, negative = inhibition",Potency
Oc1c(Cl)cc(Cl)cc1Sc1cc(Cl)cc(Cl)c1O,2.61% (inactive),
O=C(O)CCCCC(=O)O,10.5% (inactive),
CC(O)(P(=O)(O)O)P(=O)(O)O,-9.08% (inactive),
CCCCOc1ccc(OCCCN2CCOCC2)cc1,6.2% [at 12.8 µM] (inactive),
O=C1CCC(c2ccc(-n3ccnc3)cc2)=NN1,2.13% (inactive),
COc1cc(OC)cc(OC)c1,3.02% (inactive),
C[C@]12CCC(=O)C=C1CC[C@H]1[C@@H]3CC[C@](O)(C(=O)CO)[C@@]3(C)C[C@H](O)[C@@]12F,1.64% (inactive),
CCOC(=O)OC(C)OC1=C(C(=O)Nc2ccccn2)N(C)S(=O)(=O)c2ccccc21 (centres undefined),-1.48% (inactive),
COc1cc(-c2ccc(=O)[nH]n2)ccc1OC(F)F,-8.12% (inactive),
CCOC(=O)n1ccn(C)c1=S,7.06% [at 12.8 µM] (inactive),
Cc1c(C(C)C)c(=O)n(-c2ccccc2)n1C,18.1% (inactive),
CN=C(NC#N)NCCSCc1csc(N=C(N)N)n1,-1.56% (inactive),
CCOc1ccc2nc3cc(N)ccc3c(N)c2c1,,11.2 µM (active)
NCCc1ccn[nH]1,2.25% [at 12.8 µM] (inactive),
CC(Cc1cccc(C(F)(F)F)c1)NCCOC(=O)c1ccccc1 (centres undefined),19.5% (inactive),
COc1c2occc2c(OC)c2c(=O)cc(C)oc12,1.81% [at 12.8 µM] (inactive),
CCOc1ccc(NC(=O)CC(C)O)cc1 (centres undefined),-3.84% (inactive),

Structure (SMILES),"activity, negative = inhibition",Potency
CN1CCC(=C2c3ccccc3Sc3ccccc32)CC1,,8.91 µM (active)
CC1=C(C(=O)OC(C)C)C(c2cccc([N+](=O)[O-])c2)C(C(=O)OC2CN(C(c3ccccc3)c3ccccc3)C2)=C(N)N1 (centres undefined),,7.08 µM (active)
CCC(=O)c1c(O)cc(O)cc1O,5.91% (inactive),
OCc1ccccc1O,4.05% (inactive),
Nc1ccc(C(=O)Nc2ccccc2N)cc1,15.8% (inactive),
COc1ccc(CCN2CCC(Nc3nc4ccccc4n3Cc3ccc(F)cc3)CC2)cc1,,1.78 µM (active)
CCOC(=O)c1cccc(N)c1,-12.5% (inactive),
Cc1cccn2c(=O)c(-c3nnn[nH]3)cnc12,0.173% (inactive),
CC(=O)Oc1ccc(C(=C2CCCCC2)c2ccc(OC(C)=O)cc2)cc1,-2.87% (inactive),
Cc1c(N(C)CS(=O)(=O)O)c(=O)n(-c2ccccc2)n1C,8.97% [at 12.8 µM] (inactive),
CCN(CC)C(=O)N1CCN(C)CC1,-0.343% [at 12.8 µM] (inactive),
N[C@H](CO)C(=O)O,3.68% (inactive),
Nc1ccc(/C=C/c2ccc(N)cc2S(=O)(=O)O)c(S(=O)(=O)O)c1,10.4% (inactive),
C[C@H](O)C(=O)Nc1c(I)c(C(=O)NC(CO)CO)c(I)c(C(=O)NC(CO)CO)c1I,1.38% [at 12.8 µM] (inactive),
CN(C)/N=N/c1nc[nH]c1C(N)=O,2.49% (inactive),
C[C@@H]1C[C@H]2[C@@H]3CCC4=CC(=O)C=C[C@]4(C)[C@@]3(F)[C@@H](O)C[C@]2(C)[C@H]1C(=O)CO,-27% (inactive),
